Test results: PubChem BioAssay (NCATS)
Results filed as inconclusive are left out. Activity calls are given as the source filed them. The call rests on the fitted dose curve; in most records, active means well fitted curve in the direction sought with a large enough effect; inconclusive means small, poorly fitted or top-dose-only effect, or another doubt; inactive means no such curve, though single readings can be large; an effect the other way counts as inactive or inconclusive.

What was measured:
[1] = target: Cellular tumor antigen p53 (Homo sapiens) (UniProt P04637); assay: Primary qHTS for small molecule compounds that upregulate eGFP-tagged delta133p53alpha (in N-terminal) cells. (AID 2060322); details: NCI-H358 eGFP-delta133p53alpha fluorescence, 24 h; activation: hits give high values;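 further: cells pre-induced with doxycycline then dosed without doxycycline; series mostly up to about 56 µM; 0% = DMSO vehicle and 100% = reference activator; nearly all actives have a fitted effect of over 75% in size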
Chain of Cellular tumor antigen p53 (Homo sapiens) (P04637 whole entry, looked up): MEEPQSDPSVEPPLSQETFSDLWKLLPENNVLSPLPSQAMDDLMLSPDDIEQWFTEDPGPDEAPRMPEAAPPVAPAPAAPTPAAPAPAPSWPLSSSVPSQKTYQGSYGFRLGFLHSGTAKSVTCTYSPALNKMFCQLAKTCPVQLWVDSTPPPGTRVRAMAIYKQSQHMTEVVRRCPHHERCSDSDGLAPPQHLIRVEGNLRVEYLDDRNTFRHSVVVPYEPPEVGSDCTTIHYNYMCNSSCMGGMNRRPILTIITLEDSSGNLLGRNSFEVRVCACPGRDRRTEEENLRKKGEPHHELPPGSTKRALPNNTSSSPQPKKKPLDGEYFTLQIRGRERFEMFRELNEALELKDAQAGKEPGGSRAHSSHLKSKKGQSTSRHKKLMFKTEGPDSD
Summary of the method: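 NCI-H358 cells pre-induced 24 h with 10 ng/ml doxycycline for eGFP-delta133p53alpha, plated dox-free and exposed 24 h at 37C to titrated compounds. Fixed, Hoechst-stained; gated GFP peak intensity by laser scanning cytometry, normalized to DMSO (0%) and 57.5 uM 5-azacytidine (100%).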

[2] = target: Aldehyde dehydrogenase, mitochondrial (Homo sapiens) (UniProt P05091); assay: qHTS for Inhibitors of the Aldehyde Dehydrogenase Family (ALDH2) Primary screen (AID 2061308);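 further: plate controls were vehicle for no effect and reference inhibitor for full effect; nearly all actives have a fitted effect of over 55% in size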
[3] = target: Retinaldehyde dehydrogenase 3 (Homo sapiens) (UniProt P47895); assay: qHTS for Inhibitors of the Aldehyde Dehydrogenase Family (ALDH1A3) Validation screen (AID 2061312); further: on the % scale 0 is the no-effect control and ±100 the full control effect; nearly all actives have a fitted effect of over 45% in size
[4] = target: Retinaldehyde dehydrogenase 3 (Homo sapiens) (UniProt P47895); assay: qHTS for Inhibitors of the Aldehyde Dehydrogenase Family (ALDH1A3) Primary screen (AID 2061315);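 further: plate controls were DMSO vehicle for no effect and reference inhibitor for full effect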

O=S(=O)(Nc1ccccc1N1CCCCC1)c1ccc(Cl)s1
inactive: activation [1] -11.9% | Potency [2] | Potency [3] | Potency [4]

Cc1c(C(=O)Nc2ccc(N3CCC(N4CCOCC4)CC3)c(C#N)c2)cnn1-c1ccc(Cl)cc1
inactive: activation [1] 15.8% | Potency [2] | Potency [3] | Potency [4]

Cc1ccccc1NC(=O)Nc1ccc(CN2C(=O)N([C@@H](CC(C)C)C(=O)N[C@@H](CC(=O)O)c3ccccc3)C(=O)C2(C)C)cc1
inactive: activation [1] -2.86% | Potency [2] | Potency [3] | Potency [4]

CC[C@@H](c1ccc(F)c(F)c1)n1c(C(=O)OC)c(-c2ccno2)[nH]c1=S
inactive: activation [1] -6.68% | Potency [2] | Potency [3] | Potency [4]
